Laboratory results published in PubChem BioAssay.
Activity calls are given as the source filed them. Unless noted, how the calls were made is not given here.

Assays:
[1] = tested on: XIP peptide (Xip251-270) binding; assay: small-molecule binders of XIP peptide, primary screen, biochemical, small-molecule microarray, fluorescence 635/667 nm, 0.1 µg/mL protein (AID 1182); conditions: fluorescent protein binding, 635 nm, higher = more signal, called active from +8 up or from −8 down
[2] = tested on: XIP peptide (Xip251-270); assay: small-molecule binders of XIP peptide, primary screen, biochemical, small-molecule microarray, fluorescence 635/667 nm, 0.5 µg/mL protein (AID 1183); conditions: small-molecule microarray binding, fluorescence 635 nm; higher = more signal
[3] = Plasmodium falciparum growth inhibition, primary screen, strain 3D7, DAPI fluorescence, 100 nL (AID 1184);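 further: parasites grown inside human red blood cells in medium with human serum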; conditions: P. falciparum 3D7 growth, 3 d, higher = more signal
[4] = biological target: Homeobox protein Hox-A13 (Mus musculus) (UniProt Q62424); assay: inhibitors of HoxA13-DNA binding, primary screen, biochemical, fluorescence polarization, labeled oligonucleotide (AID 1185); conditions: 15 min, higher = more signal, called active from +8 up or from −8 down
[5] = inhibitors of hydroxyurea-induced Chk1 phosphorylation, primary screen, imaging, HeLa, phospho-Chk1 antibody, percent positive cells (AID 1186); conditions: hydroxyurea-induced phospho-Chk1 immunofluorescence imaging, higher = more signal
[6] = inhibitors of hydroxyurea-induced Chk1 phosphorylation, primary screen, imaging, HeLa, phospho-Chk1 nuclear intensity (AID 1187); conditions: hydroxyurea-induced phospho-Chk1 immunofluorescence imaging, higher = more signal

Homeobox protein Hox-A13 (Mus musculus), sequence (Q62424 whole entry, looked up): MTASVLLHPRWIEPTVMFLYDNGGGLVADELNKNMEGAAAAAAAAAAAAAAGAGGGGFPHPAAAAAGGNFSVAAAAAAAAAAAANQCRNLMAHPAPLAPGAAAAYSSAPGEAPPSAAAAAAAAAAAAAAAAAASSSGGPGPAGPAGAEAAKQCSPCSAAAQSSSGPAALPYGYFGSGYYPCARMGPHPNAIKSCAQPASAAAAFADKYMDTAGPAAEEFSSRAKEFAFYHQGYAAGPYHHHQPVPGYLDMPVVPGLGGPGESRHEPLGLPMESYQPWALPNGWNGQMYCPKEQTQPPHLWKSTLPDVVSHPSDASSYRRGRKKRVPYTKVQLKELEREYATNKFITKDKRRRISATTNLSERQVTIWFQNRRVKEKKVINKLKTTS

SMILES	composite z-score [1]	composite z-score [2]	z-score [3]	z-score [4]	z-score [5]	z-score [6]
[N-]=[N+]=NCc1ccccc1C[C@]1(C(=O)NCCN2CCOCC2)COC(c2ccc(OCCCO)cc2)=N1	0.0364 (inactive)	0.258	-2.09	-4.71 (inactive)	-0.327 (inactive)	-0.625 (inactive)
COC(=O)[C@@]1(Cc2ccc(F)cc2)[C@H]2c3cc(C(=O)N(C)C)n(CCSCCO)c3C[C@H]2CN1C(=O)c1ccccc1	0.235 (inactive)	0.0692	-0.404	-4.76 (inactive)	0.511 (inactive)	0.469 (inactive)
COc1ccc(CCNC(=O)[C@@H]2c3ccccc3C(=O)N(Cc3ccccc3)[C@H]2c2ccc(CO)cc2)cc1	1.09 (inactive)	0.619	-1.08	-3.2 (inactive)	-0.938 (inactive)	-1.38 (inactive)
CO[C@H]1O[C@H](CO)[C@@H](OC(=O)c2ccc(Br)cc2)[C@@H]2OC(=O)[C@H](Cc3cccc(Br)c3)C/C=C/C[C@@H](Cc3cccc(Br)c3)C(=O)O[C@@H]12	1.69 (inactive)	0.675	-0.706	-2.82 (inactive)	0.373 (inactive)	0.574 (inactive)
O=C1NC(=O)C2C1C=CC(C(O)c1ccc3c(c1)OCO3)N2Nc1ccc(Cl)cc1Cl (configuration not stated)	2.16 (inactive)	0.726	0.576	-5.9 (inactive)	0.629 (inactive)	0.417 (inactive)
CC1CC/C=C\[C@H]2OC34C=CCN(Cc5ccccc5)C(=O)[C@H]3N(CCO)C(=O)[C@@H]4C2C(=O)O1 (some centres not stated)	0.449 (inactive)	0.108	-1.56	-4.51 (inactive)	-0.455 (inactive)	-0.466 (inactive)
COCCOC(=O)N1C(=O)[C@@]2(c3cc(C#Cc4ccc(OC)cc4)ccc31)[C@H](C(=O)N1CCc3cc(OC)c(OC)cc3C1)[C@H]1C(=O)O[C@H](c3ccccc3)[C@H](c3ccccc3)N1[C@@H]2c1ccc(O)cc1	1.64 (inactive)	0.759	-1.65	-0.63 (inactive)	-0.241 (inactive)	-0.261 (inactive)
COC(=O)[C@@]1(Cc2ccc(OC)cc2)[C@H]2c3cc(C(=O)N(C)C)n(Cc4cc(C)n(C)n4)c3C[C@H]2CN1C(=O)c1ccccc1	0.254 (inactive)	0.762	-1.63	-5.1 (inactive)	0.53 (inactive)	0.263 (inactive)
C=C(/C(=C/C[C@@H](OC(=O)c1ccncc1)c1cccc(OCCO)c1)c1cc(C(=O)OC)ccc1OC)C(C)C	0.577 (inactive)	0.723	-3.13	-3.8 (inactive)	-0.185 (inactive)	-0.235 (inactive)
COCCOC(=O)N1C(=O)[C@@]2(c3ccccc31)[C@H](c1ccc(OCCO)cc1)N1[C@H](c3ccccc3)[C@H](c3ccccc3)OC(=O)[C@H]1[C@@H]2C(=O)NC[C@H](O)c1ccccc1	0.103 (inactive)	0.808	-1.64	-4.23 (inactive)	0.228 (inactive)	0.726 (inactive)
COc1ccc(C(=O)Nc2ccc3c(c2)[C@]2(O[C@@H](CCO)[C@H]([Si](C)(C)c4ccc(OC)cc4)[C@H]2C)C(=O)N3Cc2ccccc2)cc1	0.439 (inactive)	0.45	-2.88	-1.01 (inactive)	-0.583 (inactive)	-0.644 (inactive)
O=C1c2ccccc2C(=O)C2CC([C@H]3Oc4ccccc4S(=O)(=O)N4CCC[C@@H]34)=CCC12 (some centres not stated)	-0.26 (inactive)	-0.267	-1.24	-1.77 (inactive)	-0.278 (inactive)	-0.063 (inactive)
CCCC[C@@H](O)C1=C(COc2ccccc2)Cn2c(=O)n(-c3ccccc3)c(=O)n2[C@H]1CO	1.52 (inactive)	0.628	-0.471	-6.48 (inactive)	-0.532 (inactive)	0.347 (inactive)
COc1ccc([Si](C)(C)[C@@H]2[C@@H](CC(=O)N(CCO)Cc3ccccc3)O[C@]3(C(=O)N(Cc4ccc(N5CCOC5=O)cc4)c4ccccc43)[C@H]2C)cc1	2.73 (inactive)	0.666	-0.352	-1.34 (inactive)	-0.269 (inactive)	0.0764 (inactive)
C=C[C@H](C)[C@H](OC(=O)Nc1ccc(SC)cc1)c1ccc(O)c2ccccc12	0.273 (inactive)	0.151	-0.243	-5.27 (inactive)	-0.08 (inactive)	-0.437 (inactive)
CN(C)CCCCCCNC(=O)[C@@H]1C[C@@H]2C(=O)NCC(=O)N2[C@@H]1c1ccc(O)cc1	1.82 (inactive)	0.935	-0.107	-1.63 (inactive)	-0.425 (inactive)	-0.297 (inactive)
NC(=O)[C@@H]1[C@H]2C(=O)O[C@H](c3ccccc3)[C@H](c3ccccc3)N2[C@H](c2ccccc2OCCO)[C@@]12C(=O)Nc1ccc(C#CCCO)cc12	0.585 (inactive)	0.588	0.291	-5.7 (inactive)	-0.266 (inactive)	-0.161 (inactive)
O=C(O)[C@]1(CCS(=O)(=O)c2ccccc2)N=C(c2ccc(OCCCO)cc2)O[C@@H]1c1ccccc1	0.744 (inactive)	-0.374	-0.212	-4.32 (inactive)	-0.178 (inactive)	0.06 (inactive)
COc1ccc([Si](C)(C)[C@H]2[C@H](CCn3cc(CCO)nn3)O[C@@]3(C(=O)N(Cc4cccc(N5C(=O)c6cccc7cccc5c67)c4)c4ccccc43)[C@@H]2C)cc1	0.979 (inactive)	0.697	-2.55	-2.56 (inactive)	-0.854 (inactive)	0.0226 (inactive)
COCCOC(=O)N1C(=O)[C@@]2(c3cc(C#Cc4ccc(OC)cc4)ccc31)[C@H](C(N)=O)[C@H]1C(=O)O[C@H](c3ccccc3)[C@H](c3ccccc3)N1[C@@H]2c1ccc(OCCO)cc1	0.283 (inactive)	0.721	-2.35	-1.11 (inactive)	0.0311 (inactive)	0.239 (inactive)
O=C1O[C@H](c2ccccc2)[C@H](c2ccccc2)N2[C@H]1[C@@H](C(=O)N1CCN(c3ncccn3)CC1)[C@]1(C(=O)Nc3ccc(C#CCCO)cc31)[C@H]2c1ccccc1OCCO	0.439 (inactive)	0.808	-2.19	-1.29 (inactive)	-0.329 (inactive)	-0.529 (inactive)
CC(C)(C)N1CC=CC23O[C@@H]4C=CCCOC(=O)C4[C@H]2C(=O)N(CCCO)[C@@H]3C1=O (some centres not stated)	-0.508 (inactive)	-1.18	-1.75	-5.86 (inactive)	-0.0977 (inactive)	-0.102 (inactive)
